# Data taken from the supplement of paper PMC6555819.
# Legend:
# Experiment in all cases: PBM binding z-score (relative to random genomic background probes); higher = stronger binding; sequences stand for … in GC…GCGATTGACAGCGTAGAATGAAGG
# [1] = system: PPARg:RXRa DBDmut IVT, anti-RXR (DBD mutation: RXRa K156A/R161A, NR concentration 270 nM, RXRa partner concentration 90 nM)
# In short: (§1)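 Probes were double-stranded and carried 34-nt variable regions with direct-repeat seeds, single-nucleotide variants, half-site ablations and random human genomic background sequences, printed on custom Agilent 4×180K protein-binding microarrays. Arrays were incubated 1 h with ligand-free nuclear receptor dimers in PBS pH 7.4, 2% milk, 0.02% Triton X-100, 1 mM DTT, 0.2 mg/mL BSA and 0.4 mg/ml salmon testes DNA. Antibodies against each partner (one per run) detected binding, and scanned fluorescence was regression-normalized. Binding z-scores use the random background probes as reference.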
# [2] = system: PPARg:RXRa IVT, anti-PPARg (NR concentration 270 nM, RXRa partner concentration 90 nM)
# In short: as §1
# [3] = system: PPARg DBDmut:RXRa IVT, anti-PPARg (DBD mutation: PPARg1 K132A/R137A, NR concentration 270 nM, RXRa partner concentration 90 nM)
# In short: as §1
# [4] = system: PPARg DBDmut IVT, anti-PPARg (DBD mutation: PPARg1 K132A/R137A, NR concentration 270 nM)
# In short: as §1
# [5] = system: PPARg homodimer (NR concentration 180 nM)
# In short: as §1
# [6] = system: PXR:RXRa (NR concentration 270 nM, RXRa partner concentration 90 nM)
# In short: as §1
# [7] = system: PXR homodimer (NR concentration 270 nM)
# In short: as §1
# [8] = system: RARa:RXR (NR concentration 270 nM, RXRa partner concentration 90 nM)
# In short: as §1
# [9] = system: RARa homodimer (NR concentration 270 nM)
# In short: as §1
# [10] = system: RARb:RXRa (NR concentration 270 nM, RXRa partner concentration 90 nM)
# In short: as §1
# [11] = system: RARb homodimer (NR concentration 270 nM)
# In short: as §1
# [12] = system: RARg:RXRa (NR concentration 270 nM, RXRa partner concentration 90 nM)
# In short: as §1
# [13] = system: RARg homodimer (NR concentration 270 nM)
# In short: as §1
# [14] = system: RXRa DBDmut IVT, anti-RXR (DBD mutation: RXRa K156A/R161A, NR concentration 90 nM)
# In short: as §1
# [15] = system: RXRa homodimer (NR concentration 180 nM)
# In short: as §1
# [16] = system: THRa:RXRa (NR concentration 90 nM, RXRa partner concentration 90 nM)
# In short: as §1
# [17] = system: THRa homodimer (NR concentration 90 nM)
# In short: as §1
# [18] = system: VDR homodimer (NR concentration 270 nM)
# In short: as §1
Sequence,PBM binding z-score [1],PBM binding z-score [2],PBM binding z-score [3],PBM binding z-score [4],PBM binding z-score [5],PBM binding z-score [6],PBM binding z-score [7],PBM binding z-score [8],PBM binding z-score [9],PBM binding z-score [10],PBM binding z-score [11],PBM binding z-score [12],PBM binding z-score [13],PBM binding z-score [14],PBM binding z-score [15],PBM binding z-score [16],PBM binding z-score [17],PBM binding z-score [18]
CGGACTAGGTCAGAACAGGACAGTGAAGGATGAT,6.67,6.53,3.25,1.13,1.57,0.748,0.281,0.846,0.0596,2.68,1.79,2.4,2.97,0.496,1.15,3.38,0.402,-0.0539
GCGACTGGGCCAAAGCAGGTTACCATAAGGTTGG,2.12,1.67,-1.03,-0.738,-0.482,-0.203,-0.655,0.347,-0.649,-0.0107,0.333,-0.0916,-0.132,-0.818,-0.0243,1.82,-0.598,-0.503
TCTAGCAGGCCAGAGGATCACTCAAGAGGTACGG,0.493,-0.268,-0.802,-1.11,-1.15,-0.557,-0.932,-0.354,-1.38,-0.18,-0.66,-0.277,-0.18,-0.0121,0.0922,-0.78,-0.974,-0.819
ACTATTAGTTGAGACGAGGGCAACCGATAGGTTG,0.0589,0.536,0.785,0.574,0.059,1.64,0.413,0.859,0.982,1.24,1.2,0.833,0.861,0.5,0.75,2.7,0.226,0.728
ATACCAAGGTGATCGTGACGTCGTTGATACTAAC,0.791,1.2,0.681,0.866,0.477,0.0619,0.0409,0.447,0.899,0.752,0.537,0.459,0.417,0.283,0.575,1.05,0.655,-0.00274
CGTCCAAGGTCAAGGTTAGTGAAAGAGACTCGAA,3.18,3.79,0.923,0.146,2.5,3.81,0.691,4.34,0.992,5.07,4.33,5.94,6.75,3.28,5.75,3.98,2.66,1.85
CGAACGAGGGCACGAGTTGATAGCAAATGCCGAT,3.89,3.93,0.0277,-0.0688,-0.0293,0.738,0.271,1.12,-0.123,2.6,1.05,1.8,1.98,2.18,1.49,1.84,0.134,1.58
CAAACTAGGCCACAGAGGTCAAAGTCCGTGCGTA,7.36,7.37,2.08,0.00435,3.3,5.81,4.73,6.18,0.998,4.29,4.87,5.71,4.91,2.16,6.16,3.95,1.62,4.03
AATACAGGGTCATCGTAGGCCAGAGTGCGCACAG,2.61,4.22,1.07,1.13,1.9,4.97,0.782,4.82,0.464,4.48,3.68,5.64,4.81,3.12,6.37,4.6,1.4,3.2
CCGTCTGGGGCATAAGGTTACCATAAGCCAGCCC,1.52,1.84,-1.52,-1.72,0.475,0.566,-0.335,1.39,-0.41,1.84,1.92,1.86,1.18,-0.715,1.23,2.17,1.31,0.173
TCTTGTAGATCAAAGGTTAAGAGAGCCGAAGCCT,1.9,3.87,0.236,-0.197,0.759,1.87,-0.162,3.06,0.341,1.9,1.45,1.84,0.766,0.28,3.32,1.18,-0.582,-0.415
CGAACTAGGTAATTGACAGGACAGTGAATAGTAA,5.41,4.17,0.954,0.672,0.615,-0.222,-0.131,-0.274,0.178,-0.185,0.027,0.00313,0.198,0.0767,-0.137,0.166,-0.0579,-0.054
GCTCCTAGGTCAGGTTGGTCAGCTAACGGGTACG,3.08,2.33,0.131,-0.79,0.823,0.632,0.2,1.26,-0.173,3.58,3.18,2.91,3.46,0.888,1.47,2.27,1.22,0.591
CAAACTAGGTCACCGGAAGGTCAAAGGCCGCATG,8.46,8.84,4.26,3.71,5.53,5.83,1.1,7.5,1.75,5.35,5.41,8.42,7.47,1.23,6.36,4.56,2.79,2.8
AGAATGAGGTTATACGTGGATCAGGGAAGAAAGT,3.62,2.12,1.26,0.938,1.69,1.17,0.993,1.89,0.612,1.55,1.08,1.69,0.925,1.84,2.1,2.48,1.1,1.21
CCTATTAGTTGACCGTAAGGGCAACCGAAGCTCG,0.0924,0.672,0.0839,-0.0421,1.63,0.919,0.939,1.35,1.56,1.91,2.75,1.73,1.51,0.339,0.616,2.29,1.78,1.06
TCTAGCACGCCAGAGGGTCACTCAAGAGGTACGG,0.507,0.0659,-0.875,-0.824,0.566,1.56,-0.773,2.37,-0.679,2.04,2.3,2.29,1.68,0.0776,2.41,1.48,-0.414,0.501
GCTTGTAGATCAAGATTAAGAAAGACTAAGCTAA,0.366,-0.13,0.0686,0.0924,-0.256,-0.671,-0.582,-0.252,-0.194,-0.426,-1.07,-0.362,-0.206,-0.488,-0.324,-0.364,-0.81,-0.356
CCTAGCAGGCCAGGCTCACTCAAGCATTTCGCTT,0.917,-0.38,-2.2,-2.12,-1.28,-0.919,-0.688,-1.09,-0.856,-0.239,-0.944,-0.644,-0.705,0.0454,-0.649,-0.789,-0.705,-0.911
CGAACTACGTCATTGACAGGACAGTGAATAGTAA,-0.246,-0.155,0.611,0.69,0.0858,-0.217,0.0481,-0.22,0.592,-0.0589,0.0564,0.288,0.139,0.0473,0.152,0.0548,-0.0847,-0.012
ATCTCTACGTAACCAAGTTCAGTGAATGCCGAAC,-0.22,0.0113,0.854,0.806,0.739,1.29,1.4,0.427,0.401,0.836,1.18,0.251,0.741,0.846,0.369,0.592,0.325,2.27
GCAAGTTGGTCAGTAAAAGGTCACACACCGGTCG,1.27,2.7,0.611,0.159,4.55,5.2,1.01,5.84,1.75,4.17,5.2,5.36,4.48,0.685,5.47,3.61,1.82,1.96
CCTACTGGGCCAAAGGTCATTGATTCCAATGCTC,5.22,7.01,0.541,0.177,3.56,5.31,2.33,6.35,1.33,4.46,4.66,5.94,4.86,1.43,7.21,3.33,0.631,2.09
AGACCGAGGGCAATGAGTTGATAGCACGGGTGGC,0.184,0.251,-0.826,-1.67,-1.05,1.23,5.21,-0.109,-0.589,1.79,0.894,0.934,1.36,1.31,0.545,0.481,-0.368,3.16
TGAATGCGGTTAAAGATCAGGGAACGTGGCGTCG,-0.715,0.725,0.416,0.69,0.0368,-0.493,-0.492,-0.11,-0.405,0.315,-0.707,-0.0436,-0.136,-0.853,0.338,-0.164,-0.454,-0.55
ATATGTAGGTTAGCTGGGGTAATTCAGACTAGGC,6.75,6.17,1.99,1.76,0.916,1.12,0.0639,1.44,0.818,1.02,0.856,0.69,0.761,0.642,0.773,3.87,0.672,0.606
TGAATGAGGTTATACGATCAGGGAACGTTGCAAA,0.677,1.61,0.964,0.564,0.291,0.89,-0.167,1.48,0.115,1.15,0.016,1.31,1.01,0.956,2.06,1.8,0.24,0.274
ATATGTAGGGTACATCCGGGTCATTCAGGCTATG,5.82,6.25,2.33,1.87,1.74,4.11,9.27,3.12,0.779,1.73,2.84,2.44,1.86,2.66,2.64,3.83,2.45,5.83
GATACAGGGTCAGCTAGAGGCAAGAGTATGGAAA,0.7,2.39,-0.415,-0.265,0.979,2.1,-0.207,2.8,0.136,3.97,2.77,4.72,4.64,0.963,4.52,2.8,0.438,0.394
